Screening results: PubChem, several laboratories
tim10-1 inh: growth inhibitors of tim10-1 mutant yeast. S. cerevisiae tim10-1 ts strain growth, BacTiter-Glo, 24 h. inhibition, % at 20 µM. 2.2% of 330,000 active;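 active means inhibition of at least 40%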;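 further: mutant grown at 25 °C; 0% = DMSO wells with yeast and 100% = wells holding no yeast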
tim23-1 inh: growth inhibitors of tim23-1 mutant yeast | S. cerevisiae tim23-1 growth, BacTiter-Glo luminescence, 24 h | inhibition, % at 20 µM | 1.3% of 330,000 active | AID 463212;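 active means growth inhibition of the mutant yeast at or above 50%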;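 further: temperature-sensitive mutant grown at 25 °C; plate controls were DMSO-treated mutant yeast for no effect and medium wells lacking yeast for full effect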
SUMO Mot1 rescue: SUMOylation pathway inhibition by Mot1-301 growth rescue; S. cerevisiae Mot1-301 growth rescue, ATP luminescence, 38.5C; percent above DMSO median, 100 means doubled; growth rescue, % at 18.8 µM; 1% of 320,000 active;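 active means every valid replicate shows activation above 250% relative to neutral control wells; inactive means the rest, any valid replicate at or below 250%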;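 further: OY570 slx delta 5 strain wells were the positive control but not used for scaling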
PfHsp90 set2: reduces growth (ATP signal) of yeast expressing P. falciparum Hsp90; S. cerevisiae expressing PfHsp90, BacTiter-Glo ATP, 48 h; yeast lacking PDR1 and PDR3 efflux regulators; AID 504621; inhibition, % at 9.4 µM; 0.32% of 310,000 active;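 active means every replicate shows inhibition above about 80%, whatever the replicate mean, limit read from the data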;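 further: 0% = DMSO neutral controls and 100% = 20 µM radicicol positive controls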
TIM10 inh: growth inhibitors of TIM10 yeast strain; S. cerevisiae TIM10 strain growth, BacTiter-Glo luminescence, 24 h; inhibition, % at 10 µM; 1.4% of 330,000 active; AID 463195;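 active means inhibition of 40% or more at the single tested concentration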;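 further: wild-type TIM10 isogenic control strain grown at permissive 25 °C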
tim10-1 conf: tim10-1 yeast growth inhibition, confirmed. shares compounds with tim10-1 inh. S. cerevisiae tim10-1 ts strain growth, BacTiter-Glo, 24 h. inhibition, % at 20 µM. 56% of 7,400 active;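 active means inhibition of yeast growth at or above a set limit in either of two repeat tests at 20 µM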;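 further: tim10-1 mutant grown at permissive 25 °C to find synthetic lethal compounds; 0% = DMSO yeast wells and 100% = medium wells without yeast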
Active calls of the source: *. Sampled rows, rich in hits. Any-hit rate of the full collection: about 4.4%.

How did COc1cccc(N2CCN(C3CC(=O)N(c4ccc(F)c(Cl)c4)C3=O)CC2)c1 (centres undefined) do in these assays?
tim10-1 inh: 41*; tim23-1 inh: 47; SUMO Mot1 rescue: -5; PfHsp90 set2: -5; TIM10 inh: 28; tim10-1 conf: 26

What do the screens show for `O=C(Cn1nc(Br)nc1Br)c1ccccc1`?
tim10-1 inh: 5; tim23-1 inh: 10; SUMO Mot1 rescue: 27; PfHsp90 set2: 8; TIM10 inh: 0

What do the screens show for `CCCC(=O)NC(c1ccc(N(C)C)cc1)c1ccc2cccnc2c1O` (centres undefined)?
tim10-1 inh: -26; tim23-1 inh: 42; SUMO Mot1 rescue: -1; PfHsp90 set2: 1; TIM10 inh: -92

What do the screens show for `O=C1c2cccnc2C(=O)N1C1CCCCC1`?
tim10-1 inh: 11; tim23-1 inh: 8; SUMO Mot1 rescue: -1; PfHsp90 set2: 14; TIM10 inh: 5

Results for CC(C)(C)OC(=O)N[C@@H](Cc1ccccc1)c1nnc(S(=O)(=O)Cc2cccc(F)c2)o1 ?
tim10-1 inh: 59*; tim23-1 inh: 23; SUMO Mot1 rescue: 275*; TIM10 inh: 4; tim10-1 conf: 50*

How did Cc1ccc(S(=O)(=O)N2CCCCC2CCNC(=O)C(=O)NCCc2ccco2)cc1 (centres undefined) do in these assays?
tim10-1 inh: 24; tim23-1 inh: 34; SUMO Mot1 rescue: 84; PfHsp90 set2: -16; TIM10 inh: -17

How did COc1ccc(CNC(=O)COC(=O)c2ccc(C)c(S(=O)(=O)N3CCOCC3)c2)cc1 do in these assays?
tim10-1 inh: -4; tim23-1 inh: 7; SUMO Mot1 rescue: -3; PfHsp90 set2: 5; TIM10 inh: 4

What do the screens show for `CCOC(=O)CNC(=O)c1cc(-c2ccccn2)nc2c(C)c(Cl)ccc12`?
tim10-1 inh: 41*; tim23-1 inh: 28; SUMO Mot1 rescue: 6; TIM10 inh: 11; tim10-1 conf: 9

How did Nc1c(N2CCN(c3ccccc3)CC2)c2ccccc2oc1=O do in these assays?
tim10-1 inh: 49*; tim23-1 inh: 27; SUMO Mot1 rescue: 19; PfHsp90 set2: 2; TIM10 inh: 11; tim10-1 conf: 27*

What do the screens show for `Nc1nc(-c2ccccc2)cc(-c2ccccc2O)n1`?
tim10-1 inh: 43*; tim23-1 inh: 46; SUMO Mot1 rescue: 12; PfHsp90 set2: -24; TIM10 inh: 29; tim10-1 conf: -8

Results for Cc1ccc(CSCCNC(=O)CCSc2ccccc2)cc1 ?
tim10-1 inh: 5; tim23-1 inh: 21; SUMO Mot1 rescue: 20; PfHsp90 set2: 16; TIM10 inh: 17

How did N#CCCN1CCC(NC(=O)OCc2ccccc2)CCC1=O (centres undefined) do in these assays?
tim10-1 inh: -9; tim23-1 inh: 3; SUMO Mot1 rescue: -4; PfHsp90 set2: -2; TIM10 inh: 3

How did O=C(Nc1ccc(F)cc1)c1cccnc1NCCc1ccccc1 do in these assays?
tim10-1 inh: 27; tim23-1 inh: 39; SUMO Mot1 rescue: 27; PfHsp90 set2: 10; TIM10 inh: 12

Results for COc1ccc(S(=O)(=O)N2CCOC23CCN(S(=O)(=O)c2ccc(F)cc2)CC3)cc1 ?
tim10-1 inh: 47*; tim23-1 inh: 45; SUMO Mot1 rescue: -7; PfHsp90 set2: -16; TIM10 inh: 19; tim10-1 conf: 31

What do the screens show for `O=C(NC1=NCCS1)c1ccccc1Cl`?
tim10-1 inh: -9; tim23-1 inh: -4; SUMO Mot1 rescue: 91; PfHsp90 set2: 0; TIM10 inh: -3

How did O=[N+]([O-])c1cccc(/C=C/c2ccccn2)c1 do in these assays?
tim10-1 inh: 16; tim23-1 inh: 13; SUMO Mot1 rescue: 6; PfHsp90 set2: -10; TIM10 inh: 13

What do the screens show for `CCC1(C(=O)OC)NC(c2ccco2)C2C(=O)N(c3ccccc3)C(=O)C21` (centres undefined)?
tim10-1 inh: 9; tim23-1 inh: 6; SUMO Mot1 rescue: 10; TIM10 inh: -2

How did COc1ccc(C(CCNC(C)c2ccccc2)c2ccc(F)cc2)cc1 (centres undefined) do in these assays?
tim10-1 inh: 51*; tim23-1 inh: 45; SUMO Mot1 rescue: -21; PfHsp90 set2: 6; TIM10 inh: 19; tim10-1 conf: 36*

How did Cc1cc(O)c(C(C[N+](=O)[O-])c2ccc(Cl)cc2Cl)c(=O)o1 (centres undefined) do in these assays?
tim10-1 inh: 43*; tim23-1 inh: 27; SUMO Mot1 rescue: 0; TIM10 inh: 27; tim10-1 conf: 26
